Over roughly 33,000 sequences, “E-score (-0.5 to 0.5)” has its median near -0.04; the highest 2% begin near 0.36. What follows is part of a selection rich in the highest values, with near analogues and random picks from the rest.

The target of this assay is T1, Hmlalpha2 (UniProt P0CY09).
T1 sequence: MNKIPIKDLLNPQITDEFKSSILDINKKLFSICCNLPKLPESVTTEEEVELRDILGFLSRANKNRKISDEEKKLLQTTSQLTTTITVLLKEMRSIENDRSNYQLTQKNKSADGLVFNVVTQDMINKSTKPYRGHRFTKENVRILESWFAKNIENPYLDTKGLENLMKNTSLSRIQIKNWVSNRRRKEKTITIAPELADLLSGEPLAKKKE
Briefly: PBM E-score (8-mer binding enrichment) (E-score (-0.5 to 0.5)); higher = stronger / more preferred TF binding. Particulars: protein concentration: 200 nM; construct: GST-full length. The procedure, abridged:
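Bound GST-tagged yeast transcription factors, applied at about 100-200 nM to double-stranded universal all-10-mer Agilent arrays, were detected with fluorescent anti-GST. Scans were normalised with masliner. A modified Wilcoxon-Mann-Whitney statistic, the E-score, was assigned to each ungapped eight-base word pooled with its reverse complement by the Universal PBM Analysis Suite.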
For the sequence AGGTCCAA, the “PBM E-score” value came to -0.112.

As for ACGCCCGG, the “PBM E-score” value is -0.193.

For AGAAGGAA, the “PBM E-score” value worked out at -0.351.

Regarding AGATTACA, the “PBM E-score” value is 0.411.

CATTTACC: the “PBM E-score” value turned out to be 0.144.

Take TAGGTGGA: the “PBM E-score” value was -0.0803.

For the sequence AGATTACC, the “PBM E-score” value was 0.0994.

As for AAAGAAAT, the “PBM E-score” value was 0.175.

Regarding AGGAGATG, the “PBM E-score” value worked out at -0.157.

As to ATAACATA, the “PBM E-score” value turned out to be 0.437.

With GCGAAACC, the “PBM E-score” value came to 0.104.

Regarding CAAATCTG, the “PBM E-score” value is -0.0335.

For CCCTGACG, the “PBM E-score” value was -0.351.

For the sequence ATCCGTGG, the “PBM E-score” value came out at -0.229.

On to CCGCAGTA, for which the “PBM E-score” value was -0.0882.

Consider GCGCAACC, for which the “PBM E-score” value was -0.228.

As to GTGTATAA, the “PBM E-score” value was 0.391.

As to AAAGATTC, the “PBM E-score” value was 0.196.

As for ATTAGTAA, the “PBM E-score” value was 0.206.

Regarding AATCGTGA, the “PBM E-score” value is -0.00694.

For ACACACGG, the “PBM E-score” value was found to be 0.277.

On to CCTTAACA, for which the “PBM E-score” value is 0.291.

On to GCATGATA, for which the “PBM E-score” value was 0.116.

Regarding ACCTGAGT, the “PBM E-score” value stood at 0.0645.

Turning to CGCATGGA, the “PBM E-score” value is -0.0665.

Take CGTATACA: the “PBM E-score” value was determined as 0.377.

On to AATGTAAT, for which the “PBM E-score” value was 0.461.

With CTCAGAGA, the “PBM E-score” value amounted to -0.0918.

With GTACATTA, the “PBM E-score” value came out at 0.316.

Consider CCCTTGTA, for which the “PBM E-score” value is 0.328.

Regarding ACTGTTCG, the “PBM E-score” value is 0.0673.

With CTTTTACC, the “PBM E-score” value is 0.139.

For the sequence CACATCCC, the “PBM E-score” value turned out to be -0.0137.

For TGATTACA, the “PBM E-score” value turned out to be 0.445.

As to CTTGTAAA, the “PBM E-score” value was found to be 0.452.

In the case of GGAATCTA, the “PBM E-score” value stood at -0.132.

Consider TCAGGGCA, for which the “PBM E-score” value is -0.0208.

GCAGTTTA: the “PBM E-score” value is 0.00455.

For the sequence GCATGTCC, the “PBM E-score” value amounted to -0.0024.

Consider ACACATCA, for which the “PBM E-score” value is 0.183.

For the sequence AATGTACA, the “PBM E-score” value was determined as 0.366.

Regarding CGAATTCA, the “PBM E-score” value is -0.0293.

For CGTTGTAG, the “PBM E-score” value was 0.242.

As to AGTATGTA, the “PBM E-score” value was determined as 0.394.

CGGTTACA: the “PBM E-score” value turned out to be 0.367.

With TACATAAA, the “PBM E-score” value was 0.369.

In the case of AGTACACG, the “PBM E-score” value was 0.437.

In the case of ACACGCGC, the “PBM E-score” value was 0.304.

On to GGTAATAC, for which the “PBM E-score” value was 0.173.

Take AATGTAGG: the “PBM E-score” value was 0.0581.

Take ACTGTAAG: the “PBM E-score” value is 0.0573.

Regarding ATTGCCAA, the “PBM E-score” value amounted to -0.206.

For the sequence ACACGCCA, the “PBM E-score” value was determined as 0.311.

ACGACATG: the “PBM E-score” value turned out to be 0.382.

On to CCTGTTAA, for which the “PBM E-score” value was 0.288.

As for GCCTTGTA, the “PBM E-score” value stood at 0.33.

For the sequence GAATTACA, the “PBM E-score” value was determined as 0.444.

As to CGACATGC, the “PBM E-score” value was 0.311.

In the case of ACACGAGT, the “PBM E-score” value came to 0.389.

For the sequence CGAGGGTA, the “PBM E-score” value was -0.233.

Take AAGTTAAC: the “PBM E-score” value came to 0.303.

On to TCGCCTCA, for which the “PBM E-score” value was found to be -0.118.

As for ACCGACTG, the “PBM E-score” value is -0.317.

Take GCCATGCA: the “PBM E-score” value came out at 0.0965.

In the case of ATGTATTG, the “PBM E-score” value was 0.416.

As for AATTTTAC, the “PBM E-score” value was 0.347.

On to ACGTAAGC, for which the “PBM E-score” value is 0.0597.

On to AACATAGA, for which the “PBM E-score” value came to 0.284.

Consider CTTTACGA, for which the “PBM E-score” value was 0.185.

On to ATCAACAC, for which the “PBM E-score” value stood at 0.399.

Regarding ACTTGGAA, the “PBM E-score” value turned out to be -0.144.

With AGGCCTTC, the “PBM E-score” value came out at -0.156.

Take GTCATCGA: the “PBM E-score” value worked out at -0.0402.

Consider ATGAGCAC, for which the “PBM E-score” value came out at -0.067.

CAACACTA: the “PBM E-score” value came to 0.169.

With CGTTATAA, the “PBM E-score” value was 0.222.

Turning to TATATACA, the “PBM E-score” value amounted to 0.389.

In the case of CCCAAGCG, the “PBM E-score” value is -0.19.

With CCATGTTA, the “PBM E-score” value was 0.458.

Take CGACATGA: the “PBM E-score” value is 0.319.

With GATGTATA, the “PBM E-score” value was 0.237.

As to CATGTGAA, the “PBM E-score” value amounted to 0.318.

GCTTGTAC: the “PBM E-score” value is 0.243.

On to ACGTGTCT, for which the “PBM E-score” value was found to be 0.193.

For the sequence GCTGTGTA, the “PBM E-score” value was determined as 0.437.

For CTTGTAGA, the “PBM E-score” value stood at 0.253.

For the sequence CTTCTGCA, the “PBM E-score” value was -0.0586.
